Assay results as given in PubChem BioAssay (Tox21).
“And” between values parts separate entries of the source, which are not always exact repeats. Equal entries are not always repeated. Inconclusive results are not listed. Where a call stands in place of a potency, no number is given. More than one record can exist for a structure, and the calls need not agree. The source made the active and inactive calls. Unless noted, calls come from the whole dose curve; as a rule, active = well fitted curve in the direction sought with a large enough effect in the repeat runs; inconclusive = weak or mixed curves; inactive = no such curve, though single readings can be large; an effect the other way counts as inactive or inconclusive.

Legend:
[1] = biological target: Luciferin 4-monooxygenase (Photinus pyralis) (UniProt P08659); test: qHTS assay to identify small molecule inhibitors of firefly luciferase (AID 1224835); note: nearly all actives have a fitted effect of over 25% in size; note: potency is the fitted concentration of half-maximal effect
Summary of the method: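 Biochemical qHTS: compounds run as interplate titrations against purified firefly enzyme, with D-luciferin and ATP each at its KM concentration. Light output recorded by CCD imaging.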

[2] = biological target: Nuclear receptor subfamily 1 group I member 3 (Homo sapiens) (UniProt Q14994); test: qHTS assay to identify small molecule antagonists of the constitutive androstane receptor (CAR) signaling pathway (AID 1224838); note: nearly all actives have a fitted effect of over 40% in size; note: potency is the fitted concentration of half-maximal effect
Summary of the method: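 Inhibition of CITCO-driven (50 nM final) CYP2B6 reporter expression is measured in HepG2 cells stably carrying hCAR. Fifteen compound concentrations are applied for 24 h at 37 C, followed by luciferase luminescence.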

[3] = biological target: Nuclear receptor subfamily 1 group I member 3 (Homo sapiens) (UniProt Q14994); test: qHTS assay to identify small molecule agonists of the constitutive androstane receptor (CAR) signaling pathway (AID 1224839); note: nearly all actives have a fitted effect of over 15% in size; note: potency is the fitted concentration of half-maximal effect
Summary of the method: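 HepG2 cells stably co-transfected with hCAR and a CYP2B6-2.2kb luciferase reporter; compounds at 15 concentrations with 0.75 uM PK11195 present. After 24 hr at 37 C, luciferase read by ONE-Glo luminescence.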

[4] = qHTS assay to identify small molecule antagonists of the estrogen related receptor signaling pathway with the pleiotropic PPARgamma coactivator (PGC) from Tox21 10K library - cell viability counter screen (AID 1224840; active = well fitted cell-killing curve with a large enough effect in the repeat runs, not every such curve was filed as active; note: nearly all actives have a fitted effect of over 40% in size; note: potency is the fitted concentration of half-maximal effect)
Summary of the method: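 Readout: fluorescence intensity from CellTiter-Fluor after 30 min at 37 C/5% CO2. Preceded by 17.5 h treatment of PGC/ERR cells with DMSO-dissolved compounds, added 6 h post-seeding.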

[5] = biological target: Thyrotropin receptor (Homo sapiens) (UniProt P16473); test: qHTS assay to identify small molecule agonists of the thyroid stimulating hormone receptor (TSHR) signaling pathway (AID 1224843; calls by dose curve; note: nearly all actives have a fitted effect of over 45% in size; note: potency is the fitted concentration of half-maximal effect)
Summary of the method: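 HEK293/TSHR, 800 cells/well; cpd 30 min RT; add cAMP-d2 + anti-cAMP-cryptate, 1 h RT; fluorescence read on plate reader. 15-pt titration, n=3.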

[6] = qHTS assay to identify small molecule agonists of the hypoxia (HIF-1) signaling pathway - cell viability counter screen (AID 1224844; calls by dose curve; note: nearly all actives have a fitted effect of over 50% in size; note: potency is the fitted concentration of half-maximal effect)
Summary of the method: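 In this counter screen, HRE-bla ME-180 cell viability after 17 hrs of compound exposure at 37C was read by CellTiter-Glo luminescence, multiplexed with the beta-lactamase reporter measurement.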

[7] = qHTS assay to identify small molecule antagonists of the constitutive androstane receptor (CAR) signaling pathway - cell viability counter screen (AID 1224837); note: nearly all actives have a fitted effect of over 45% in size; note: potency is the fitted concentration of half-maximal effect
Summary of the method: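 CITCO at 50 nM final was added alongside compounds (15 concentrations) to double-stable hCAR/CYP2B6-2.2kb HepG2 cells. Following 23 hr at 37 C, cell viability was quantified by CellTiter-Fluor fluorescence intensity.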

[8] = qHTS assay to identify small molecule antagonists of the estrogen related receptor signaling pathway with the pleiotropic PPARgamma coactivator (PGC) from Tox21 10K library (AID 1224841; call rule not given here; note: actives are mostly falling curves and most rising ones were filed inactive; nearly all actives have a fitted effect of over 50% in size; note: potency is the fitted concentration of half-maximal effect)
Summary of the method: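 One-Glo luminescence, measured after half an hour at room temperature, quantified reporter output of PGC/ERR cells. These had been plated at 2,000 per well, incubated 6 h, dosed with compounds in DMSO, then kept 18 h at 37 C.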

[9] = qHTS assay to identify small molecule agonists of the estrogen related receptor signaling pathway with the pleiotropic PPARgamma coactivator (PGC) from Tox21 10K library (AID 1224842); note: nearly all actives have a fitted effect of over 15% in size
Summary of the method: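 PGC/ERR reporter cell line, 2,000 cells per well, incubated 6 h at 37 C before 23 nL compound in DMSO was added. After 18 h at 37 C, One-Glo luminescence read following 30 min at room temperature.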

[10] = qHTS assay to identify small molecule agonists of the constitutive androstane receptor (CAR) signaling pathway - cell viability counter screen (AID 1224836); note: nearly all actives have a fitted effect of over 45% in size; note: potency is the fitted concentration of half-maximal effect
Summary of the method: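 HepG2 cells stably carrying hCAR and a CYP2B6-2.2kb reporter; 15-concentration compounds plus PK11195 (final 0.75 uM), 23 hr at 37 C/5% CO2. Viability read by CellTiter-Fluor fluorescence.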

Chain of Luciferin 4-monooxygenase (Photinus pyralis) (P08659 whole entry, looked up): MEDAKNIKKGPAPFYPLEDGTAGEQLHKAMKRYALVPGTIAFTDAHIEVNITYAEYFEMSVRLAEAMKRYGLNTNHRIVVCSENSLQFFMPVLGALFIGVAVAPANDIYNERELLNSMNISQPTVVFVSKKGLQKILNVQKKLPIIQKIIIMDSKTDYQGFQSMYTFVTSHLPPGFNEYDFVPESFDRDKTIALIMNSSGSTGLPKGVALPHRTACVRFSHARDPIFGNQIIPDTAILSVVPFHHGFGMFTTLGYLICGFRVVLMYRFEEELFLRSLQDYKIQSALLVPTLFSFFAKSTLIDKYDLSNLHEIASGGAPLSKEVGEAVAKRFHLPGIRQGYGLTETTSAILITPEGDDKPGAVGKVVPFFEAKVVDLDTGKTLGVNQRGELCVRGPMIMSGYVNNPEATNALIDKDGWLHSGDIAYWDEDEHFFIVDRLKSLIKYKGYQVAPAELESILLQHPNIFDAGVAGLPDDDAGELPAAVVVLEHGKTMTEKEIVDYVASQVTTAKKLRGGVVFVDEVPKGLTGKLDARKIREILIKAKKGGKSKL
Chain of Nuclear receptor subfamily 1 group I member 3 (Homo sapiens) (Q14994 whole entry, looked up): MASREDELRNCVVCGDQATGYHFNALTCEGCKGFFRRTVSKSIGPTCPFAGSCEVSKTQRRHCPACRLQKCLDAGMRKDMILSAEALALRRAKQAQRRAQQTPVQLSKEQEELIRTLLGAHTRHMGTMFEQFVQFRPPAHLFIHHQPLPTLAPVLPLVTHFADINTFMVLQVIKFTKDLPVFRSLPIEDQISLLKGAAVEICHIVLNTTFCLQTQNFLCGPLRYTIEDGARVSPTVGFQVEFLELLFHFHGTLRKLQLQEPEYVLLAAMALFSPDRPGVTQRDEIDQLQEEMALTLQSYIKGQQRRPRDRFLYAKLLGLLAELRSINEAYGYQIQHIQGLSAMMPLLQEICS
Chain of Thyrotropin receptor (Homo sapiens) (P16473 whole entry, looked up): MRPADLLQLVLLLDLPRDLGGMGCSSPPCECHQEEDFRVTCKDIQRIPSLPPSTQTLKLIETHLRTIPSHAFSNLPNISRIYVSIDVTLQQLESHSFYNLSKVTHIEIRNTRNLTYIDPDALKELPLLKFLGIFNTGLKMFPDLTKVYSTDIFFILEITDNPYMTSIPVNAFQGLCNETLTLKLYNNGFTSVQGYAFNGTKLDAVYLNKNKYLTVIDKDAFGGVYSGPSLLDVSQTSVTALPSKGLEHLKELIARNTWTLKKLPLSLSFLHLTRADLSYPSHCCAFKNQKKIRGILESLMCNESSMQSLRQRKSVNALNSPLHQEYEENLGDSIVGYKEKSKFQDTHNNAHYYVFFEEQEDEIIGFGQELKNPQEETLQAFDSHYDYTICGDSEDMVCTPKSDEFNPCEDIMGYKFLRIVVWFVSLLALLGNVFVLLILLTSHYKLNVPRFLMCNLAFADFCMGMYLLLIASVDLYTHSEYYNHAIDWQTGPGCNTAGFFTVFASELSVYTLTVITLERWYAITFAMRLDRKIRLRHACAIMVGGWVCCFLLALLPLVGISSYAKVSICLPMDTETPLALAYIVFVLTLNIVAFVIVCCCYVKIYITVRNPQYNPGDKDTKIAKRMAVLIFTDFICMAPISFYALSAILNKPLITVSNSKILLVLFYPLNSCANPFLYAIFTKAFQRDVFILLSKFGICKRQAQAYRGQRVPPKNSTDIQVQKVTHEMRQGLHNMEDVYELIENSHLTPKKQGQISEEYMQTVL

SMILES | Potency [1] | Potency [2] | Potency [3] | Potency [4] | Potency [5] | Potency [6] | Potency [7] | Potency [8] | Potency [9] | Potency [10]
Nc1ccc2cc3ccccc3cc2c1 | 20.4 µM (active) and 17.8 µM (active) | inactive | 27.8 µM (active) and 48.6 µM (active) | inactive | inactive | inactive |  |  |  | 
O=C1OC2(c3ccc(O)cc3Oc3cc(O)ccc32)c2ccccc21 | inactive |  |  |  | inactive | inactive |  |  |  | 
O=C(Nc1ccccc1SSc1ccccc1NC(=O)c1ccccc1)c1ccccc1 | 5.05 µM (active) and 2.52 µM (active) | 21.8 µM (active) and 30.6 µM (active) | inactive | 30.8 µM (active) and 48.6 µM (active) | inactive | 15.6 µM (active) and 21.9 µM (active) | 19.4 µM (active) and 24.3 µM (active) | 27.4 µM (active) and 27.3 µM (active) | inactive | 
COc1ccc(Cc2cnc(N)nc2N)cc1OC |  | inactive | inactive | inactive | inactive | inactive | inactive | inactive | inactive | inactive
CCN1CCCC1CNC(=O)c1cc(S(=O)(=O)CC)c(N)cc1OC (centres undefined) |  | inactive | inactive | inactive | inactive | inactive | inactive | inactive | inactive | inactive
Nc1cc(Cl)c(-c2cc(Cl)c(N)cc2Cl)cc1Cl | inactive | 13.7 µM (active) and 27.3 µM (active) | inactive |  | inactive | 38.9 µM (active) |  |  | inactive | 
Cc1ccc(-c2cc(C(F)(F)F)nn2-c2ccc(S(N)(=O)=O)cc2)cc1 | inactive |  |  | 54.3 µM (active) and 54.5 µM (active) and inactive | 48.4 µM (active) and 34.4 µM (active) and inactive | 48.8 µM (active) and 54.9 µM (active) and inactive |  | 60.9 µM (active) and inactive | inactive | 
Cc1cc(C2(c3cc(C)c(O)cc3C)OS(=O)(=O)c3ccccc32)c(C)cc1O |  | inactive | inactive | 19.3 µM (active) | inactive | inactive | 24.3 µM (active) and 19.3 µM (active) | 34.4 µM (active) and inactive | inactive | 24.3 µM (active) and 27.3 µM (active)
CN1C(=O)c2ccc([N+](=O)[O-])cc2C1=O |  | inactive | inactive | inactive | inactive | inactive | inactive | inactive | inactive | inactive
CC(C)(C)NCC(O)c1cc(O)cc(O)c1 (centres undefined) | inactive |  |  | inactive | 596 nM (active) | inactive | inactive |  |  | inactive
CCCCCCCCCCCC[N+](C)(C)C | inactive | inactive | inactive |  |  | inactive |  |  |  | 
Nc1cc(S(=O)(=O)O)cc2cc(S(=O)(=O)O)cc(O)c12 | 31.7 µM (active) |  |  |  |  | inactive and 4.9 µM (active) | inactive |  |  | inactive
COc1ccc(COC(C)=O)cc1 |  | inactive | inactive | inactive | inactive | inactive | inactive | inactive | inactive | inactive
COc1ccc(CCN2CCC(Nc3nc4ccccc4n3Cc3ccc(F)cc3)CC2)cc1 |  | 17.6 µM (active) and 26.6 µM (active) | inactive | 19.8 µM (active) and 29.8 µM (active) | inactive | 12.6 µM (active) | 17.6 µM (active) and 29.8 µM (active) |  | inactive | 17.6 µM (active) and 29.8 µM (active)
OCC(CO)N[C@H]1C[C@](O)(CO)[C@@H](O)[C@H](O)[C@H]1O |  | inactive | inactive | inactive | inactive | inactive | inactive | inactive | inactive | inactive
CC(C)(O)CCC(C)(C)O |  | inactive | inactive | inactive | inactive | inactive | inactive | inactive | inactive | inactive
CC(C)CCCCCCc1ccc(O)cc1 | 36.2 µM (active) and inactive |  | inactive and 17.2 µM (active) | 48.6 µM (active) |  | 11.2 µM (active) |  |  |  | 

SMILES | Potency [1] | Potency [2] | Potency [3] | Potency [4] | Potency [5] | Potency [6] | Potency [7] | Potency [8] | Potency [9] | Potency [10]
CCn1c2ccccc2c2cc(N)ccc21 |  | inactive | 10.8 µM (active) and 15.4 µM (active) and 30.6 µM (active) | inactive | inactive | inactive | inactive |  | inactive | inactive
NCCCCCC(=O)O | inactive |  |  | inactive | inactive | inactive | inactive |  |  | inactive
CCC[C@H](N[C@@H](C)C(=O)N1[C@H](C(=O)O)C[C@@H]2CCCC[C@@H]21)C(=O)OCC | inactive |  |  | inactive | inactive | inactive | inactive |  |  | inactive
CCC(=O)/C=C/C1C(C)=CCCC1(C)C (centres undefined) | inactive |  |  | inactive | inactive | inactive | inactive |  |  | inactive
CC(=O)C1=C(C)[C@@H]2C[C@@]3(C1)[C@H](C)CC[C@H]3C2(C)C |  | inactive | 40.3 µM (active) and 27.3 µM (active) | inactive | inactive | inactive | inactive |  |  | inactive
C=C(C)C(=O)O | inactive |  |  | inactive |  | inactive | inactive |  |  | inactive
c1ccc2c(c1)CCCC2C1=NCCN1 (centres undefined) | inactive |  |  | inactive | inactive | inactive | inactive |  |  | inactive
CCN(CC)c1ccc2c(C)cc(=O)oc2c1 | 40.2 µM (active) and 35.6 µM (active) | inactive | 27.5 µM (active) and 48.6 µM (active) | inactive | inactive | inactive |  |  |  | 
Cc1occc(=O)c1OC(=O)C(C)C |  |  | inactive | inactive | inactive | inactive | inactive | inactive | inactive | inactive
CC(C)(c1ccccc1)c1ccc(Nc2ccc(C(C)(C)c3ccccc3)cc2)cc1 |  |  | inactive | inactive | inactive | inactive | inactive | inactive | inactive | inactive
NNCCc1ccccc1 |  | inactive |  | inactive | inactive | inactive | inactive |  |  | inactive
CCCCCC(=O)O[C@]1(C(C)=O)CC[C@H]2[C@@H]3CCC4=CC(=O)CC[C@]4(C)[C@H]3CC[C@@]21C |  | inactive | inactive | 54.1 µM (active) |  | 38.6 µM (active) | 48.2 µM (active) | inactive | inactive | 
C=CS(=O)(=O)O |  |  | inactive | inactive | inactive | inactive | inactive | inactive | inactive | inactive
CCN(CC)CCOc1ccc(/C(=C(\Cl)c2ccccc2)c2ccccc2)cc1 |  | inactive | inactive | 49.6 µM (active) |  | 39.7 µM (active) | inactive |  |  | 
CCCN[C@H]1CCc2nc(N)sc2C1 |  |  | inactive | inactive | inactive | inactive | inactive |  |  | inactive
O=C(O[C@@H]1Cc2c(O)cc(O)cc2O[C@@H]1c1cc(O)c(O)c(O)c1)c1cc(O)c(O)c(O)c1 |  |  | inactive |  |  | inactive |  |  |  | 
